Fam108B counter = counter-screen for RBBP9 inhibitors: inhibitors of mouse Fam108B; recombinant Fam108B, FP-Rh probe fluorescence polarization; inhibition, % at 9.51 µM; 300,000 compounds, 0.33% hits;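 active = inhibition above the screen mean inhibition plus 3 SD, computed separately per campaign, cut at about 18% in these data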;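 also: inhibitors lower polarization as less probe binds the enzyme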
PAFAH2 FP inh = inhibitors of human PAFAH2 | Q99487 | recombinant PAFAH2, FP-rhodamine activity probe, fluorescence polarization | inhibition, % at 3.39 µM | 340,000 compounds, 0.99% hits | AID 492956;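 active = inhibition above the mean over all tested compounds plus 3 SD, cut at about 30% in these data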;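 also: inhibitors block probe labeling of enzyme so polarization drops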
PME-1 inh = blocks human protein phosphatase methylesterase 1; recombinant PME-1, FP-Rh probe fluorescence polarization; 320,000 compounds, 0.53% hits; Q9Y570; inhibition, % at 5.9 µM;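 active = inhibition above the campaign mean of all compounds plus 3 SD, cut at about 26% in these data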;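 also: competitive labeling of PME-1 active site by serine hydrolase directed probe; inhibitors block probe labeling so polarization falls and inhibition rises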
PAFAH1B3 FP inh = inhibitors of human PAFAH1B3; recombinant PAFAH1B3, FP-rhodamine probe, fluorescence polarization; inhibition, % at 3.39 µM; 340,000 compounds, 0.28% hits; Q15102;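 active = inhibition above the screen-wide average of all tested compounds plus 3 SD, cut at about 25% in these data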
Target sequence (Q15102 whole entry, looked up): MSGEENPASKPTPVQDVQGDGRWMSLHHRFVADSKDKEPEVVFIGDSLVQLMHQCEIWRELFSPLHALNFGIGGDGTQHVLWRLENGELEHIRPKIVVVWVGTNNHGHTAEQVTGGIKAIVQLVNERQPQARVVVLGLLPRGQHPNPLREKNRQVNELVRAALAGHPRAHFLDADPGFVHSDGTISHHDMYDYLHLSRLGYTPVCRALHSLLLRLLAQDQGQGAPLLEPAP
pPAFAH inh = inhibitors of human plasma PAF acetylhydrolase (pPAFAH). 330,000 compounds, 1.5% hits. recombinant pPAFAH, FP-rhodamine probe fluorescence polarization. AID 463082. Q13093. inhibition, % at 3.39 µM;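 active = inhibition above the mean inhibition across the screen plus 3 SD, cut at about 25% in these data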;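 also: inhibitors block binding of the rhodamine activity-based probe so polarization drops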
Target sequence (Q13093 whole entry, looked up): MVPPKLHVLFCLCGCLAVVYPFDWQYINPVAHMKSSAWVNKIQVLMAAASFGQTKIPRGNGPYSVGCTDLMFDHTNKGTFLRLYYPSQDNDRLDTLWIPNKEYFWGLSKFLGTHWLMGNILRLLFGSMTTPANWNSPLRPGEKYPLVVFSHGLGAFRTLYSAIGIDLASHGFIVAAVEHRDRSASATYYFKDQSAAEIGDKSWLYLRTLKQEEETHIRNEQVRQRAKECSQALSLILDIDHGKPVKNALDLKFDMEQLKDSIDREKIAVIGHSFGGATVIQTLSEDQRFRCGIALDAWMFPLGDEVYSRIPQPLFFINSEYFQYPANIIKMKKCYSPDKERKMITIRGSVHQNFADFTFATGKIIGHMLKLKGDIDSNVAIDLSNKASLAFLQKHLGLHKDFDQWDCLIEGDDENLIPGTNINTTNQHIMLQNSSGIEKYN
PAFAH1B2 inh = PAFAH1B2 (human) inhibition; recombinant PAFAH1B2, FP-rhodamine activity probe, fluorescence polarization; inhibition, % at 3.39 µM; 340,000 compounds, 1.2% hits; P68402;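 active = inhibition above the mean of all tested compounds plus 3 SD, cut at about 24% in these data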
PAFAH2 confirm = confirmation of human PAFAH2 inhibitors. shares compounds with PAFAH2 FP inh. recombinant PAFAH2, FP-rhodamine activity probe, fluorescence polarization. inhibition, % at 3.39 µM. 2,300 compounds, 65% hits. AID 493030;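 active = mean inhibition over three repeats above a set limit taken from the earlier primary screen, cut at about 30% in these data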;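 also: inhibitor blocks binding of rhodamine activity probe so polarization falls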
Numbers stand for hits. Most compounds without a hit are left out; they make up all but 2.9% or so of the library.

How did CC1CCCCN1C(=O)Nc1ccccc1Cl (stereo not given) do in these assays?
Fam108B counter: inactive; PAFAH2 FP inh: inactive; PME-1 inh: inactive; PAFAH1B3 FP inh: inactive; pPAFAH inh: inactive; PAFAH1B2 inh: inactive

What do the screens show for `Cc1ccsc1C(=O)OCC(=O)NCc1ccc(Cl)cc1`?
PAFAH2 FP inh: 39; PME-1 inh: inactive; PAFAH1B3 FP inh: inactive; pPAFAH inh: inactive; PAFAH1B2 inh: inactive; PAFAH2 confirm: 40

Results for O=C(O)c1cccc(N2C(=O)C3CC=CCC3C2=O)c1 (stereo not given) ?
Fam108B counter: inactive; PAFAH2 FP inh: inactive; PME-1 inh: inactive; PAFAH1B3 FP inh: inactive; pPAFAH inh: inactive; PAFAH1B2 inh: inactive

Results for CC(C)CCNC(=O)NC(=O)COc1c(F)c(F)cc(F)c1F ?
Fam108B counter: inactive; PAFAH2 FP inh: inactive; PME-1 inh: inactive; PAFAH1B3 FP inh: inactive; pPAFAH inh: inactive; PAFAH1B2 inh: inactive

What do the screens show for `CN(c1cccc(Cl)c1)S(=O)(=O)c1cccc(C(=O)Nc2ccc3c(c2)CCC3)c1`?
Fam108B counter: inactive; PAFAH2 FP inh: inactive; PME-1 inh: inactive; PAFAH1B3 FP inh: inactive; pPAFAH inh: inactive; PAFAH1B2 inh: inactive

How did Cc1c(Nc2nc3ccccc3n3cnnc23)cccc1[N+](=O)[O-] do in these assays?
Fam108B counter: inactive; PAFAH2 FP inh: inactive; PME-1 inh: inactive; PAFAH1B3 FP inh: inactive; pPAFAH inh: inactive; PAFAH1B2 inh: inactive

Results for Cc1noc(C)c1S(=O)(=O)N1CCCC(C(=O)NCc2ccccc2Cl)C1 (stereo not given) ?
Fam108B counter: inactive; PAFAH2 FP inh: inactive; PME-1 inh: inactive; PAFAH1B3 FP inh: inactive; pPAFAH inh: inactive; PAFAH1B2 inh: inactive

How did Cc1ccc(NC(=O)COC(=O)/C=C/c2cccc(Cl)c2)cc1S(=O)(=O)N1CCOCC1 do in these assays?
Fam108B counter: inactive; PAFAH2 FP inh: 60; PME-1 inh: inactive; PAFAH1B3 FP inh: inactive; pPAFAH inh: inactive; PAFAH1B2 inh: inactive; PAFAH2 confirm: 50

How did O=C(OCc1nnc(-c2ccccc2)o1)c1cccc(S(=O)(=O)N2CCOCC2)c1 do in these assays?
Fam108B counter: inactive; PAFAH2 FP inh: 57; PME-1 inh: inactive; PAFAH1B3 FP inh: inactive; pPAFAH inh: inactive; PAFAH1B2 inh: inactive; PAFAH2 confirm: 40

Results for Cn1c(N)c(C(=O)COC(=O)/C=C/c2ccccc2F)c(=O)n(C)c1=O ?
PAFAH2 FP inh: inactive; PAFAH1B3 FP inh: inactive; pPAFAH inh: inactive; PAFAH1B2 inh: inactive

Results for CCCN(CCC)C(=O)Cc1coc2ccc3ccccc3c12 ?
Fam108B counter: inactive; PAFAH2 FP inh: inactive; PME-1 inh: inactive; PAFAH1B3 FP inh: inactive; pPAFAH inh: inactive; PAFAH1B2 inh: inactive

Results for COc1cc(C(=O)OCC(=O)Nc2cccc(S(=O)(=O)N3CCOCC3)c2)ccc1OCC(C)C ?
Fam108B counter: inactive; PAFAH2 FP inh: 46.4; PME-1 inh: inactive; PAFAH1B3 FP inh: inactive; pPAFAH inh: inactive; PAFAH1B2 inh: inactive; PAFAH2 confirm: 43.7

Results for CC(=O)N1CCN(S(=O)(=O)c2cccc(C(=O)OCC(=O)NC(=O)c3cccn3C)c2)CC1 ?
Fam108B counter: inactive; PAFAH2 FP inh: 35; PME-1 inh: inactive; PAFAH1B3 FP inh: inactive; pPAFAH inh: inactive; PAFAH1B2 inh: inactive; PAFAH2 confirm: 32

What do the screens show for `Cc1noc(C)c1COc1ccc(C(=O)OCC(=O)Nc2cccc(S(=O)(=O)N3CCOCC3)c2)cc1`?
Fam108B counter: inactive; PAFAH2 FP inh: 72; PME-1 inh: inactive; PAFAH1B3 FP inh: inactive; pPAFAH inh: inactive; PAFAH1B2 inh: inactive; PAFAH2 confirm: 65

How did O=C(COC(=O)c1cccs1)Nc1ccc(F)c(F)c1 do in these assays?
PAFAH2 FP inh: 79; PME-1 inh: inactive; PAFAH1B3 FP inh: inactive; pPAFAH inh: inactive; PAFAH1B2 inh: inactive; PAFAH2 confirm: 81

How did CCOC(=O)c1ccccc1NC(=O)COC(=O)c1ccc(OCC(=O)N2CCOCC2)c(OCC)c1 do in these assays?
PAFAH2 FP inh: 34.8; PAFAH1B3 FP inh: inactive; PAFAH1B2 inh: inactive; PAFAH2 confirm: inactive

How did COc1cccc(/C=C/C(=O)OCC(=O)Nc2cc(S(=O)(=O)N3CCOCC3)ccc2C)c1 do in these assays?
Fam108B counter: inactive; PAFAH2 FP inh: 55; PME-1 inh: inactive; PAFAH1B3 FP inh: inactive; pPAFAH inh: inactive; PAFAH1B2 inh: inactive; PAFAH2 confirm: 42

What do the screens show for `O=C(COC(=O)c1cccs1)Nc1ccccc1`?
Fam108B counter: inactive; PAFAH2 FP inh: 77; PME-1 inh: inactive; PAFAH1B3 FP inh: inactive; pPAFAH inh: inactive; PAFAH1B2 inh: inactive; PAFAH2 confirm: 78

Results for Nc1cc(Oc2ccc(F)cc2F)cc([N+](=O)[O-])c1 ?
Fam108B counter: inactive; PAFAH2 FP inh: inactive; PME-1 inh: inactive; PAFAH1B3 FP inh: inactive; pPAFAH inh: inactive; PAFAH1B2 inh: inactive

What do the screens show for `CCN1CCN(C(=O)Cn2nc(-c3ccc(Cl)cc3)ccc2=O)CC1`?
Fam108B counter: inactive; PAFAH2 FP inh: inactive; PME-1 inh: inactive; PAFAH1B3 FP inh: inactive; pPAFAH inh: inactive; PAFAH1B2 inh: inactive

How did CCOc1cc(C(=O)OCC(=O)Nc2ccc(F)cc2Cl)ccc1OCC(=O)N1CCOCC1 do in these assays?
PAFAH2 FP inh: 75.6; PAFAH1B3 FP inh: inactive; PAFAH1B2 inh: inactive; PAFAH2 confirm: 70.6

Results for Nc1nnc(CC(=O)N/N=C/c2ccc(-c3ccc(Cl)cc3Cl)o2)s1 ?
Fam108B counter: inactive; PAFAH2 FP inh: 50; PME-1 inh: inactive; PAFAH1B3 FP inh: inactive; pPAFAH inh: inactive; PAFAH1B2 inh: inactive; PAFAH2 confirm: 31

How did CC(C)c1nc2c(s1)CCc1onc(-c3cccc([N+](=O)[O-])c3)c1-2 do in these assays?
Fam108B counter: inactive; PAFAH2 FP inh: inactive; PME-1 inh: inactive; PAFAH1B3 FP inh: inactive; pPAFAH inh: inactive; PAFAH1B2 inh: inactive

What do the screens show for `Cc1ccc(NC(=O)COC(=O)c2ccc(NC(=O)CC#N)cc2)cc1S(=O)(=O)N1CCOCC1`?
PAFAH2 FP inh: 57; PAFAH1B3 FP inh: inactive; pPAFAH inh: inactive; PAFAH1B2 inh: inactive; PAFAH2 confirm: 64

How did O=C(COC(=O)c1cccs1)NCCCc1ccccc1 do in these assays?
Fam108B counter: inactive; PAFAH2 FP inh: 47; PME-1 inh: inactive; PAFAH1B3 FP inh: inactive; pPAFAH inh: inactive; PAFAH1B2 inh: inactive; PAFAH2 confirm: inactive

How did O=c1ncn(-c2cccc(Cl)c2)c2ccccc12 do in these assays?
Fam108B counter: inactive; PAFAH2 FP inh: inactive; PME-1 inh: inactive; PAFAH1B3 FP inh: inactive; pPAFAH inh: inactive; PAFAH1B2 inh: inactive

How did Cc1[nH]c(C)c(S(=O)(=O)N2CCCCC2)c1C(=O)N1CCCC1 do in these assays?
Fam108B counter: inactive; PAFAH2 FP inh: inactive; PME-1 inh: inactive; PAFAH1B3 FP inh: inactive; pPAFAH inh: inactive; PAFAH1B2 inh: inactive

What do the screens show for `O=C(NCC1CCCO1)c1ccc([N+](=O)[O-])s1` (stereo not given)?
Fam108B counter: inactive; PAFAH2 FP inh: inactive; PME-1 inh: inactive; PAFAH1B3 FP inh: inactive; pPAFAH inh: inactive; PAFAH1B2 inh: inactive

Results for COc1cccc(CNC(=O)c2csc3c2CCCC3)c1 ?
Fam108B counter: inactive; PAFAH2 FP inh: inactive; PME-1 inh: inactive; PAFAH1B3 FP inh: inactive; pPAFAH inh: inactive; PAFAH1B2 inh: inactive

High-throughput results (PubChem)
